The values below come from PubChem BioAssay (NCATS).

In this assay the target is Nicotinamide N-methyltransferase (Homo sapiens) (UniProt P40261). Kind of assay: Confirmatory Screen for Target Class Profiling of Small Molecule Inhibitors of Methyltransferases (AID 1745852). The conditions noted are these: MTase-Glo luminescence, SAH detection, recombinant enzyme; measured here: NNMT max response; stronger effect = lower value.
Nicotinamide N-methyltransferase (Homo sapiens), sequence (P40261 whole entry, looked up): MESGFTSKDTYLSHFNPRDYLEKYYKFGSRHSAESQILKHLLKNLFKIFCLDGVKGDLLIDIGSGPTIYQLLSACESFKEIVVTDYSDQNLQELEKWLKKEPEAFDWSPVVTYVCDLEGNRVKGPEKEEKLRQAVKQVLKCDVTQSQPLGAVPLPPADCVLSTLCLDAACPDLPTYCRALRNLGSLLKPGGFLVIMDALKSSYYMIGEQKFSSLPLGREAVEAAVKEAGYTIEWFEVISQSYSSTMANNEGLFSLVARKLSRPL
On to `CNC1CCc2ccccc21` (stereo unspecified), for which the activity was -95.4%.
In the case of `NC(=O)c1ccc(N2CC3CCC(C2)N3CC(F)(F)F)nn1`, the activity is -22.1%.
To `C=C[C@H]1CN2CC[C@H]1C[C@@H]2CNC(=O)Nc1ccc(Br)cc1` belongs -5.4%.
Next, `CN(CCc1ccccn1)C[C@H]1CN2CC[C@H]1C[C@@H]2CNC(=O)Nc1ccsc1`: 0.703%; `CC(=O)NC[C@H]1C[C@@H]2CCN1C[C@@H]2c1cc(-c2ccc3ccccc3c2)nn1C`: 1.11%.
Regarding `COc1ccc(-c2cc([C@H]3CN4CC[C@H]3C[C@@H]4CN)nc(C)n2)cc1OC`, the activity is -94.2%.
Next, `CC(=O)c1cccc(NC(=O)NC[C@H]2C[C@@H]3CCN2C[C@@H]3c2cc(-c3ccc(F)cc3)nc(C)n2)c1`: -9.36%; `CC[C@H]1CN2CC[C@H]1C[C@@H]2CNCc1ccc(-c2ccccc2)cc1`: 4.25%.
`COc1ccc(-c2cc3c(cn2)CN(C)CCN3)cn1`: the activity is -5.95%.
To `[Cl][Pt].[NH2-].[NH2-].c1ccncc1` belongs -8.73%; to `C[C@H]1CCCC(=O)CCC/C=C/c2cc(O)cc(O)c2C(=O)O1`, -84.9%.
